# Results taken from PubChem BioAssay (NCATS).
# Records with an inconclusive call do not appear. Where a call stands in place of a potency, no number is given. Activity calls are given as the source filed them. Calls follow the shape of the dose curve; as a rule, active = well fitted inhibition curve with a large enough effect; inconclusive = small, poorly fitted or top-dose-only effect; inactive = flat fitted curve, though single readings scatter.
# Test: P-glycoprotein substrates identified in KB-8-5-11 adenocarcinoma cell line, qHTS therapeutic library screen (AID 1346987); also: nearly all actives have a fitted effect of over 65% in size
# Conditions: KB-8-5-11 (P-gp overexpressing) viability, CellTiter-Glo, 72 h; series mostly up to 44.5 µM
# Description: The ATP-binding cassette transporters P-glycoprotein (P-gp) is known to limit brain penetration of many chemotherapy drugs. […] As such, we developed a high-throughput screen (HTS) to identify substrates of P-gp from a series of chemical libraries including the National Center for Advancing Translational Sciences Pharmaceutical Collection NPC, 2,816 compounds), testing a total of 10,804 compounds, most of which have known mechanisms of action. We used the CellTiter-Glo viability assay to test library compounds against the parental KB-3-1 human cervical adenocarcinoma cell line and the colchicine-selected sub-line KB-8-5-11 that over-expresses P-gp. KB-8-5-11 cells were also tested in the presence of a P-gp inhibitor (tariquidar) to assess reversability of transporter-mediated resistance. Of the tested compounds, a total of 90 P-gp substrates were identified including 55 newly identified P-gp substrates. Substrates were confirmed using an orthogonal killing assay against HEK-293 cells transfected with P-gp. As exemplars, we confirmed that […] (cyclin-dependent kinase inhibitor); AT9283, (Janus kinase 2/3 inhibitor); ispinesib (kinesin spindle protein inhibitor); gedatolisib (PKI-587, phosphoinositide 3-kinase/mammalian target of rampamycin inhibitor); GSK-690693 (AKT inhibitor); and KW-2478 (heat shock protein 90 inhibitor) were substrates , and direct ATPase stimulation was assessed. ABCG2 was also found to confer high levels of resistance to AT9283, GSK-690693 and gedatolisib, while ispinesib, AT7519 and KW-2478 were weaker substrates.
# The HeLa derivative cell line, KB-3-1, and its colchicine-selected, P-gp-overexpressing subline, KB-8-5-11 were maintained in DMEM with 10% FCS and Pen/Strep with glutamine at 37 degree C in 5% CO2. For KB-8-5-11 cells, colchicine was added to the medium at a concentration of 100 ng/mL. HEK-293 cells transfected with empty vector (pcDNA) or vector containing human ABCB1 (MDR-19) or ABCG2 (R-5) have been described previously (Robey, Lin, Qiu, Chan & Bates, 2011) and were maintained in EMEM supplemented with 10% FCS, Pen/Strep and glutamine with 2 mg/ml G418 to select for the expression of the transporter. Cultures were confirmed to be free of mycoplasma infection using the MycoAlert Mycoplasma Detection Kit (Lonza, Walkersville, MD). For the screen, assay medium was identical to culture medium except for KB-8-5-11 where colchicine was excluded from the medium.
# All cell lines were plated into 1536-well plates at 500 cells/well in 5 uL media. Compounds were then pinned in dose-response using a 1536-head pin tool (Kalypsis, San Diego, CA) and plates were incubated at 37 degree C in 5% CO2 for an additional 72 h. CellTiter-Glo reagent (Promega) was dispensed into the wells, incubated for 5 min and luminescence was read on a ViewLux instrument (Perkin-Elmer). Cytotoxic compounds were defined as those that yielded a curve class of -1.1, -1.2, -2.1, -2.2, -2.3, or -2.4, a maximum response of >50% and an AC50 of < 10 uM. Cherry-picked hits from screening analysis were tested with both the KB pair of cell lines, and the pcDNA (empty vector control) and MDR-19 (P-gp overexpressing) pair were tested, in the absence and presence of tariquidar.
# Potency is read from the fitted curve at half-maximal effect.
row,Structure (SMILES),Potency
1,NC(=O)c1ccccc1O,inactive
2,O=S(c1cc(Cl)cc(Cl)c1O)c1cc(Cl)cc(Cl)c1O,inactive
3,CCCCC(CC)COC(=O)/C=C/c1ccc(OC)cc1 (stereo not given),inactive
4,CC1CCc2c(N3CCC(O)CC3)c(F)cc3c(=O)c(C(=O)O)cn1c23 (stereo not given),inactive
5,Cc1cccc(C)c1NC(=O)CN1CCCCCC1,inactive
6,CCOC(=O)Nc1ccc2c(c1)N(C(=O)CCN1CCOCC1)c1ccccc1S2,inactive
7,NC(=O)n1c(O)c(C(=O)c2cccs2)c2cc(Cl)ccc21,inactive
8,CC(C)Cn1cnc2c1c(=O)n(C)c(=O)n2C,inactive
9,CCN1CCN(C(=O)N[C@@H](C(=O)N[C@@H]2C(=O)N3C(C(=O)O)=C(CSc4nnnn4C)CS[C@H]23)c2ccc(O)cc2)C(=O)C1=O,inactive
10,C#C[C@]1(OC(C)=O)CC[C@H]2[C@@H]3CCC4=C/C(=N/O)CC[C@@H]4[C@H]3CC[C@@]21CC,6.51 µM (active)
11,CN(C)CCOC(=O)C(c1ccccc1)C1(O)CCCC1 (stereo not given),inactive
12,OC1C(O)C(O)C(O)C(O)C1O (stereo not given),inactive
13,NCCNc1cccc2ccccc12,inactive
14,CC(O)Cn1cnc2c1c(=O)n(C)c(=O)n2C (stereo not given),inactive
15,Nc1ccc(S(=O)(=O)NCc2ccccc2)cc1,inactive
16,CCCCC(CC)COC(=O)c1ccc(N(C)C)cc1 (stereo not given),inactive
17,OCCOCCN1CCN(C2=Nc3ccccc3Sc3ccccc32)CC1,inactive
18,Cc1c(-c2ccccc2)oc2c(C(=O)OCCN3CCCCC3)cccc2c1=O,inactive
19,Cc1cc(NS(=O)(=O)c2ccc(N)cc2)nc(C)n1,inactive
20,O=[N+]([O-])c1cccc(S(=O)(=O)NCCNS(=O)(=O)c2cccc([N+](=O)[O-])c2)c1,inactive

row,Structure (SMILES),Potency
1,C[C@@]12C(=O)OC(=O)[C@]1(C)C1CCC2O1,3.12 µM (active)
2,C#C[C@]1(O)CC[C@H]2[C@@H]3CCC4=CC(=O)CC[C@@H]4[C@H]3CC[C@@]21CC,8.2 µM (active)
3,Nc1ccc(C(=O)NCC(=O)O)cc1,inactive
4,CCOc1cc(OCC)c(C(=O)CCC(=O)O)cc1OCC,inactive
5,COc1ccc(/C=N/NC(=O)c2ccncc2)cc1OC,inactive
6,CC(=O)NC(=O)c1ccccc1O,inactive
7,CCNC(=O)/C=C/c1cccc(Br)c1,inactive
8,Cc1cc2c(OCC(CNC(C)(C)C)OC(=O)c3ccccc3)cccc2[nH]1 (stereo not given),inactive
9,CCC1Nc2cc(Cl)c(S(N)(=O)=O)cc2S(=O)(=O)N1 (stereo not given),inactive
10,CCN(CC)CCNC(=O)COc1ccc(OC)cc1,inactive
11,O=C(O)CCc1nc2ccccc2[nH]1,inactive
12,COc1cc(NS(=O)(=O)c2ccc(N)cc2)ncn1,inactive
13,CC(=O)Nc1ccc(CC(=O)O)cc1,inactive
14,C/C=C/c1ccc(O)c(OC)c1,inactive
15,CCC(CC)(CC(=O)Nc1cccc(/C=C/c2nc(C3CCC3)cs2)c1)C(=O)O,inactive
16,CC(CNC1CCCCC1)OC(=O)c1ccccc1 (stereo not given),inactive
17,C[N+]12CCC(CC1)C(OC(=O)C(O)(c1ccccc1)c1ccccc1)C2 (stereo not given),inactive
18,O=C1C(O)=C(O)C(=O)C(O)=C1O,inactive
19,CC(C)(C)NCC(O)COc1cccc2c1C[C@H](O)[C@H](O)C2 (stereo not given in full),inactive
20,Cc1cc(C)cc(OCC2CNC(=O)O2)c1 (stereo not given),inactive
